# According to the supplement of paper PMC6411743:
# ± gives the standard deviation of the averaged measurements. The full data set covers some 6,200 targets. This sample favours those with the largest changes.
# Key:
# Assay in all cases: NP40-soluble protein abundance relative to vehicle (solubility fold change) (ratio); higher = more soluble protein in presence of AMP-PNP
# [1] = biological target: T1, D6R9V8|Q9UKY7 (UniProt Q9UKY7)
# T1 sequence (whole entry): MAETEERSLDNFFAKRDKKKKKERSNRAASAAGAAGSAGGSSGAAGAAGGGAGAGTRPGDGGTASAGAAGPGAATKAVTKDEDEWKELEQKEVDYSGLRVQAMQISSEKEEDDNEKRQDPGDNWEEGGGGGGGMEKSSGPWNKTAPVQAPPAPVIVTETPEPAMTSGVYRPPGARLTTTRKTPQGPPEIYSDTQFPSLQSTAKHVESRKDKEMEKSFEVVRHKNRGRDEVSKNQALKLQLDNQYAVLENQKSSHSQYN
# Procedure, shortened: (§1)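 Across three independent experiments, values are fold changes against the detergent-processed vehicle for each replicate, based on vsn-normalised intensities. The samples were Jurkat crude lysate treated with eight concentrations (0.1 to 10 mM) for 10 min at room temperature and then 3 min at 37 °C. Lysate was solubilised with 0.8% NP40 and benzonase, ultracentrifuged, and the supernatant analysed by TMT-labelled LC-MS/MS.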
# [2] = biological target: T2, E9PNW4|E9PR17|P13987 (UniProt P13987)
# T2 sequence (whole entry): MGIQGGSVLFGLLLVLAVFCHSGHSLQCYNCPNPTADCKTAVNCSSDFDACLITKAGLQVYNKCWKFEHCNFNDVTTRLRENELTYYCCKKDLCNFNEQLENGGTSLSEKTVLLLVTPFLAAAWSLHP
# Procedure, shortened: as §1
# [3] = biological target: T3, UniProt O43861|O43861-2
# T3 sequence (whole entry): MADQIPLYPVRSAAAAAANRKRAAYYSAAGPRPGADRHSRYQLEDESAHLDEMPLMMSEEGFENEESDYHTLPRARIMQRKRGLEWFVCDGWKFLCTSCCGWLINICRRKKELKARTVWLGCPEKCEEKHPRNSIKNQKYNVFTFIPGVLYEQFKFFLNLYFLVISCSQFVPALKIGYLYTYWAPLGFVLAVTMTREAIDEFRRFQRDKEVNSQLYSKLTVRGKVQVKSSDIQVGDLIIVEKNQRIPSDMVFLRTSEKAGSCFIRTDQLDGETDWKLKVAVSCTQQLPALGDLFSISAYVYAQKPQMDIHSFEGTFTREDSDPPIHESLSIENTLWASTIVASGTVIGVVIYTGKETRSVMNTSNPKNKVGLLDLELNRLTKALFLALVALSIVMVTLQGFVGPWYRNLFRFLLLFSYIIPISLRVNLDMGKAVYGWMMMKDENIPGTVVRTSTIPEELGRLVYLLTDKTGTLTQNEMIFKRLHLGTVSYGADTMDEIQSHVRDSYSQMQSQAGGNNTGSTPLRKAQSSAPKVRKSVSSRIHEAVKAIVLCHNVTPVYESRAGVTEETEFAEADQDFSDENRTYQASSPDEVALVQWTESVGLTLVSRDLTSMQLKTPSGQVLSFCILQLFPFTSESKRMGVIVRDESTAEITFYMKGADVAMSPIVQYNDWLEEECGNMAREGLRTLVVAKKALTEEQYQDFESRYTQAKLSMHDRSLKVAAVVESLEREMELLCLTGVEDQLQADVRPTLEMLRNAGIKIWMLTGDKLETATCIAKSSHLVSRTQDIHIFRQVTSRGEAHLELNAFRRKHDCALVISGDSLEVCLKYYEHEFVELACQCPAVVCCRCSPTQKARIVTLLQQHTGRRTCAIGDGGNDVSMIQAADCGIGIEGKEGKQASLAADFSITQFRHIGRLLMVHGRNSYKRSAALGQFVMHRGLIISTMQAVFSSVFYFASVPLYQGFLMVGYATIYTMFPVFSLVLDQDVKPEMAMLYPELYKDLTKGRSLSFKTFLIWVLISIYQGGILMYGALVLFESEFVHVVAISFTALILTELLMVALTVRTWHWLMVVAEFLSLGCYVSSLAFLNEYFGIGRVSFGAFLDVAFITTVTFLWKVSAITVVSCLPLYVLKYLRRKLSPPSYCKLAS
# Procedure, shortened: as §1
# [4] = biological target: T4, ZW10 (UniProt O43264)
# T4 sequence (whole entry): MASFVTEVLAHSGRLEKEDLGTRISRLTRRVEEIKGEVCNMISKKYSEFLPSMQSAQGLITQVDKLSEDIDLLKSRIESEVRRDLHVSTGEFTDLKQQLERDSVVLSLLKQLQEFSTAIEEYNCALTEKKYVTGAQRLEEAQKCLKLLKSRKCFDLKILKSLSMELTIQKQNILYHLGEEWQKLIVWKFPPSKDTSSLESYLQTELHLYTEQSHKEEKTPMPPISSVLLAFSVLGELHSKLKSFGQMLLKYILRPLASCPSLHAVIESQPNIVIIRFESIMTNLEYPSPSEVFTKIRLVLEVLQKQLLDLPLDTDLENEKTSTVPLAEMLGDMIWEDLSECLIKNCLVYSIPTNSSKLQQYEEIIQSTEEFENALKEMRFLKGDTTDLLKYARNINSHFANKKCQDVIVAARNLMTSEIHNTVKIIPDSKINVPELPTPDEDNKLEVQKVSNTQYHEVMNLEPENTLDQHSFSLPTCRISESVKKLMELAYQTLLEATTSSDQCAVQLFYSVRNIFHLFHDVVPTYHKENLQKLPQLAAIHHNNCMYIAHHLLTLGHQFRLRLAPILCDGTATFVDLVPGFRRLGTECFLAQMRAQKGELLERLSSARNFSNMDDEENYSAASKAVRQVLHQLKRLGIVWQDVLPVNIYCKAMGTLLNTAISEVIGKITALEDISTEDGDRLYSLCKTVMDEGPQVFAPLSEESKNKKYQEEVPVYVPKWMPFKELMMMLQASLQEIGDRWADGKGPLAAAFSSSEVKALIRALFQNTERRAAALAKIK
# Procedure, shortened: as §1
structure (smiles),measurement,setting,value
Nc1ncnc2c1ncn2[C@@H]1O[C@H](COP(=O)(O)OP(=O)(O)NP(=O)(O)O)[C@@H](O)[C@H]1O [adenylyl imidodiphosphate],NP40-soluble protein abundance,[1]; concentration: 1mM,1.03 ± 0.021
same,NP40-soluble protein abundance,[1]; concentration: 2mM,1.09 ± 0.089
same,NP40-soluble protein abundance,[1]; concentration: 4mM,1.03 ± 0.034
same,NP40-soluble protein abundance,[1]; concentration: 6mM,1.04 ± 0.034
same,NP40-soluble protein abundance,[1]; concentration: 8mM,0.993 ± 0.028
same,NP40-soluble protein abundance,[1]; concentration: 10mM,1.05 ± 0.07
same,NP40-soluble protein abundance,[2]; concentration: 1mM,1.05 ± 0.053
same,NP40-soluble protein abundance,[2]; concentration: 2mM,1.11 ± 0.13
same,NP40-soluble protein abundance,[2]; concentration: 4mM,1.03 ± 0.049
same,NP40-soluble protein abundance,[2]; concentration: 6mM,1.07 ± 0.051
same,NP40-soluble protein abundance,[2]; concentration: 8mM,1.1 ± 0.015
same,NP40-soluble protein abundance,[2]; concentration: 10mM,1.06 ± 0.03
same,NP40-soluble protein abundance,[3]; concentration: 1mM,1.01 ± 0.022
same,NP40-soluble protein abundance,[3]; concentration: 2mM,1 ± 0.012
same,NP40-soluble protein abundance,[3]; concentration: 4mM,1.01 ± 0.025
same,NP40-soluble protein abundance,[3]; concentration: 6mM,0.986 ± 0.013
same,NP40-soluble protein abundance,[3]; concentration: 8mM,1 ± 0.041
same,NP40-soluble protein abundance,[3]; concentration: 10mM,1.024 ± 0.0049
same,NP40-soluble protein abundance,[4]; concentration: 1mM,0.994 ± 0.031
same,NP40-soluble protein abundance,[4]; concentration: 2mM,0.974 ± 0.043
same,NP40-soluble protein abundance,[4]; concentration: 4mM,0.977 ± 0.047
same,NP40-soluble protein abundance,[4]; concentration: 6mM,0.936 ± 0.064
same,NP40-soluble protein abundance,[4]; concentration: 8mM,0.919 ± 0.081
same,NP40-soluble protein abundance,[4]; concentration: 10mM,0.941 ± 0.07
